Assay results reported in PubChem BioAssay (Tox21).
Several values for one entry are separate records, joined by “and”; a condition that tells them apart may be missing. Equal entries are not always repeated. Results filed as inconclusive are left out. A call without a number means that no potency is given here. More than one record can exist for a structure, and the calls need not agree. Activity calls are given as the source filed them. Calls come from the whole dose curve; as a rule, active = well fitted curve in the direction sought with a large enough effect in the repeat runs; inconclusive = weak or mixed curves; inactive = no such curve, though single readings can be large; an effect the other way counts as inactive or inconclusive.

Assays:
[1] = target: Cytochrome P450 2C9 (Homo sapiens) (UniProt P11712); test: Cytochrome P450 Family 2 Subfamily C Member 9 (CYP2C9) small molecule antagonists: luciferase reporter qHTS assay (AID 1671198)
Outline: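 P450-Glo proluciferin substrate with CYP2C9 enzyme; 10 min RT preincubation, then NADPH regeneration 1 h at 37C; luciferin detection reagent 20 min RT, luminescence in relative luminescence units.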

[2] = target: Cytochrome P450 1A2 (Homo sapiens) (UniProt P05177); test: Cytochrome P450 Family 1 Subfamily A Member 2 (CYP1A2) small molecule antagonists: luciferase reporter qHTS assay (AID 1671199)
Outline: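 P450-Glo CYP1A2 enzyme–proluciferin substrate mix with compound 10 min at room temperature, then NADPH regeneration 1 h at room temperature. Luciferin detection reagent added, luminescence read after 20 min; furafylline positive control.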

[3] = target: Voltage-gated inwardly rectifying potassium channel KCNH2 (Homo sapiens) (UniProt Q12809); test: Human Ether-a-go-go-Related Gene (hERG) channel small molecule antagonists: fluorescence cell-based qHTS assay (AID 1671200)
Outline: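 Read-out: thallium influx as a surrogate for potassium, tracked as fluorescence (480 nm ex/540 nm em) every second for 2 min after Stimulus Buffer addition in dye-loaded hERG-U2OS cells.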

[4] = target: Cytochrome P450 3A4 (Homo sapiens) (UniProt P08684); test: Cytochrome P450 Family 3 Subfamily A Member 4 (CYP3A4) small molecule antagonists: luciferase reporter qHTS assay (AID 1671201)
Outline: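 Luminescent readout (RLU) proportional to CYP3A4 activity, from luciferin generated off a proluciferin substrate. Enzyme–substrate mix plus compound 10 min at room temp, NADPH regeneration 1 h, detection reagent 20 min.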
Note: nearly all actives have a fitted effect of over 50% in size.
Potency is the fitted concentration of half-maximal effect.

Sequence of Cytochrome P450 1A2 (Homo sapiens) (P05177 whole entry, looked up): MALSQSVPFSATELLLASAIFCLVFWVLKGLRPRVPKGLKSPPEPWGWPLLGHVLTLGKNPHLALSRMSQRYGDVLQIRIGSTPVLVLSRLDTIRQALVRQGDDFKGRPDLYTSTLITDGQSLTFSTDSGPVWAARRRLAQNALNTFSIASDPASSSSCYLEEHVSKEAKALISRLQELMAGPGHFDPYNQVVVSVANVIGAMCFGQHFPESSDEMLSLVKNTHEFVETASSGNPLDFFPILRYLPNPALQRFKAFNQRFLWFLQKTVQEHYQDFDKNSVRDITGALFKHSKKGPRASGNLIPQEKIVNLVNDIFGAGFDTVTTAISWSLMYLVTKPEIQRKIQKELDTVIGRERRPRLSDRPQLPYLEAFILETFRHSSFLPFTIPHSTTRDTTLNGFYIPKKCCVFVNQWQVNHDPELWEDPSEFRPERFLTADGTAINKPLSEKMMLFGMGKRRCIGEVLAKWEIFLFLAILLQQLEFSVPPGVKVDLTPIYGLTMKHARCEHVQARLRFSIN
Sequence of Cytochrome P450 3A4 (Homo sapiens) (P08684 whole entry, looked up): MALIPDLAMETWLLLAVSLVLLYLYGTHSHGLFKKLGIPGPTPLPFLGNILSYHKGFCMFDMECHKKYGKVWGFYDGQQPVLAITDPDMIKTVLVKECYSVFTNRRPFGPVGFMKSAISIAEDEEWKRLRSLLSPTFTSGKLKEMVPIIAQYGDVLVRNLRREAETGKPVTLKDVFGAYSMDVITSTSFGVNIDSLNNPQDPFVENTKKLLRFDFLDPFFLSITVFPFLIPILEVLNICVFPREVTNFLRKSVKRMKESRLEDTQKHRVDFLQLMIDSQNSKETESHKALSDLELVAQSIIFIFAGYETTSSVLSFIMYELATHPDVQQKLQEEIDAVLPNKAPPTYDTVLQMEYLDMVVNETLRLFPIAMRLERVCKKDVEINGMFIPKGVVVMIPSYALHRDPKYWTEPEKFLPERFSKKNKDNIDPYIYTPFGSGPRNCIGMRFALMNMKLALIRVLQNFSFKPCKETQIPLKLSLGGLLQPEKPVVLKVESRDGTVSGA
Sequence of Cytochrome P450 2C9 (Homo sapiens) (P11712 whole entry, looked up): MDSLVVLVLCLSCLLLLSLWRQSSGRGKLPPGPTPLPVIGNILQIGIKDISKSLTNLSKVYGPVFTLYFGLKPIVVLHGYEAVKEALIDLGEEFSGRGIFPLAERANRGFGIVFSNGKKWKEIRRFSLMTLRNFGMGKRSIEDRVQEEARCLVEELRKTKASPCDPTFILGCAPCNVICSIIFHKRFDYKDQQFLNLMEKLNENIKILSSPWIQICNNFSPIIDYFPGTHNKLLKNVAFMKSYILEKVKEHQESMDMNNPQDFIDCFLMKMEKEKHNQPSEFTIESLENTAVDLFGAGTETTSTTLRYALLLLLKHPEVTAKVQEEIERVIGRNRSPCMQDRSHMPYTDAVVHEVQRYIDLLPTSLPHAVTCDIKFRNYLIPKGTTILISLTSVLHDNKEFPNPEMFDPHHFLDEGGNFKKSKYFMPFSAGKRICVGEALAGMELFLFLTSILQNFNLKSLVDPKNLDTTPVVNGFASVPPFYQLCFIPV
Sequence of Voltage-gated inwardly rectifying potassium channel KCNH2 (Homo sapiens) (Q12809 whole entry, looked up): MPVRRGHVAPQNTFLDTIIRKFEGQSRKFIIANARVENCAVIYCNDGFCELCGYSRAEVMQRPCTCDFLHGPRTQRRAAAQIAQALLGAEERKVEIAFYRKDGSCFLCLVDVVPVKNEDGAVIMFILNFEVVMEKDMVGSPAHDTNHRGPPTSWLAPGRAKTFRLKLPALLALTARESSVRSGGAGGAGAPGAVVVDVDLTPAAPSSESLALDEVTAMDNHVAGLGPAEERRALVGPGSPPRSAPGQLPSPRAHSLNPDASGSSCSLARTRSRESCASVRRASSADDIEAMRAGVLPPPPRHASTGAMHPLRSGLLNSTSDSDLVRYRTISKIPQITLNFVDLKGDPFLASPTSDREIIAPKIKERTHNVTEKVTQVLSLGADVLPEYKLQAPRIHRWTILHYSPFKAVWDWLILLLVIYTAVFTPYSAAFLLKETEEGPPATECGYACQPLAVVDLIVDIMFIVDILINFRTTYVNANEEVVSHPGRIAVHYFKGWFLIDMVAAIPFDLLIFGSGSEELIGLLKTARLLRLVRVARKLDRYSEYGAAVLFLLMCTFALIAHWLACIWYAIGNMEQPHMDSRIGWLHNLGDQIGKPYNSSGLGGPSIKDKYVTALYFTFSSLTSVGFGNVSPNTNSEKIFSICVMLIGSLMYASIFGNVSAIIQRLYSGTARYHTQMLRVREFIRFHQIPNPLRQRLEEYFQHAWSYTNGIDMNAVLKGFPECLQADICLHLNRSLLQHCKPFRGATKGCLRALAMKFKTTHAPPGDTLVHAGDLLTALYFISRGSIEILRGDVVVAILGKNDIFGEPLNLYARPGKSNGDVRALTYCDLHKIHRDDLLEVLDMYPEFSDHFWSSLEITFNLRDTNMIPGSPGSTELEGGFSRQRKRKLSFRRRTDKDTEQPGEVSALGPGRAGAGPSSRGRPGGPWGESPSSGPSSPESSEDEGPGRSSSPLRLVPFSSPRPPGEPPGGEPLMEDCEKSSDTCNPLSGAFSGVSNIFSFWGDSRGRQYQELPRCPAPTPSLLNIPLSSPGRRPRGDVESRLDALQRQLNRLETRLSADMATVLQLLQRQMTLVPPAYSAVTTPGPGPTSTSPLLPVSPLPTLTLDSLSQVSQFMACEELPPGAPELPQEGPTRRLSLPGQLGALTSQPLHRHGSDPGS

SMILES	Potency [1]	Potency [2]	Potency [3]	Potency [4]
O=C(O)CN(CC(=O)O)CC(=O)O	inactive	inactive	inactive	inactive
O=C1OC(c2ccc(O)cc2)(c2ccc(O)cc2)c2ccccc21	19.9 µM (active) and 20 µM (active) and 12.3 µM (active)	56 µM (active) and inactive	inactive and 38.9 µM (active)	–
COc1cc(C=O)ccc1O	inactive	inactive	inactive	inactive
COC1=CC(=O)C[C@@H](C)[C@]12Oc1c(Cl)c(OC)cc(OC)c1C2=O	44.8 µM (active) and inactive	inactive	inactive	–
O=c1c(-c2ccc(O)cc2)coc2cc(O)cc(O)c12	55.5 µM (active) and 71 µM (active) and inactive	19.7 µM (active) and 39.9 µM (active)	inactive	–
COc1ccc(O)cc1	inactive	inactive	inactive	inactive
C=CC(=O)NC(C)(C)CS(=O)(=O)O	inactive	inactive	inactive	inactive
C/C=C/c1ccc(O)c(OC)c1	2.83 µM (active) and 20 µM (active) and 13.8 µM (active)	20 µM (active) and 22.4 µM (active) and 11.5 µM (active)	inactive	–
C1CNCCN1	inactive	41.1 µM (active) and inactive	inactive	inactive
Cc1cccc(Nc2cc(Cl)nc(SCC(=O)O)n2)c1C	31.7 µM (active) and 29.2 µM (active) and 17.4 µM (active)	inactive	inactive	inactive
O=C(O)Cc1cccc2ccccc12	inactive	33.5 µM (active) and 43.5 µM (active)	inactive	inactive
C[C@]12CC[C@@H]3c4ccc(O)cc4C[C@@H](CCCCCCCCCS(=O)CCCC(F)(F)C(F)(F)F)[C@H]3[C@@H]1CC[C@@H]2O (stereo not given in full)	2.83 µM (active) and 3.32 µM (active) and 2.75 µM (active)	inactive	inactive	2 µM (active) and 1.86 µM (active) and 1.55 µM (active)
C=C(C)OC(C)=O	inactive	inactive	inactive	inactive
N[C@@H](Cc1c[nH]c2ccc(O)cc12)C(=O)O	27.5 µM (active) and 34.7 µM (active)	30.8 µM (active) and 30.9 µM (active)	inactive	–
COC(=O)c1ccc(O)cc1	inactive	32 µM (active) and 35.6 µM (active) and 27.5 µM (active)	inactive	inactive
Nc1cccc(N)c1	70.9 µM (active)	63.2 µM (active) and 39.4 µM (active) and 31.7 µM (active)	inactive	–
Oc1cccc(O)c1	inactive	inactive	inactive	–
CCCCOCCOCCSC#N	inactive	6.67 µM (active) and 11.1 µM (active)	inactive	inactive
O=[N+]([O-])c1ccc(O)cc1	inactive	20.8 µM (active) and inactive	inactive	5.86 µM (active) and inactive
CCN1CCCC1=O	inactive	inactive	inactive	inactive

SMILES	Potency [1]	Potency [2]	Potency [3]	Potency [4]
c1ccc2[nH]c(-c3cscn3)nc2c1	inactive	5.06 µM (active) and 2.83 µM (active) and 2.45 µM (active)	inactive	–
CCCCCCCCCCCCCCCCCC(=O)OCC(O)CO (stereo not given)	inactive	inactive	inactive	inactive
CC(=O)OC/C=C(C)/C=C/C=C(C)/C=C/C1=C(C)CCCC1(C)C	31 µM (active) and 31.7 µM (active) and 19.5 µM (active)	inactive	inactive	–
CC1(C)O[C@@H]2[C@@H](CO[C@@]3(COS(N)(=O)=O)OC(C)(C)O[C@@H]23)O1	inactive	inactive	inactive	inactive
CCCCNC(=O)NS(=O)(=O)c1ccc(N)cc1	inactive	inactive	inactive	inactive
Cc1cccc2ccccc12	inactive	inactive	inactive	inactive
NC(=O)c1ccc([N+](=O)[O-])cc1Cl	71 µM (active) and inactive	inactive	inactive	inactive
Cc1c(N(C)C)c(=O)n(-c2ccccc2)n1C	inactive	25.6 µM (active)	inactive	inactive
Cc1cnc(NC(=O)C2=C(O)c3ccccc3S(=O)(=O)N2C)s1	7.98 µM (active) and 11.2 µM (active) and 12.3 µM (active)	inactive	inactive	–
CCCCOC(=O)CCCCCCCCC(=O)OCCCC	28.3 µM (active)	inactive	inactive	inactive
CCCCC/C(C=O)=C\c1ccccc1	39.9 µM (active)	28.3 µM (active) and 35.6 µM (active) and 5.49 µM (active)	inactive	inactive
COC(=O)c1ccc(C=O)cc1	inactive	42.3 µM (active)	inactive	inactive
O=c1cc[nH]c(=O)[nH]1	inactive	inactive	inactive	inactive
OC[C@@H](O)[C@@H](O)[C@H](O)[C@H](O)CO	inactive and 89.4 µM (active)	inactive	inactive	inactive
COc1ccccc1O	inactive	inactive and 52.6 µM (active)	inactive	inactive
CCCCCCCCCCCCCC(=O)OC(C)C	inactive	inactive	inactive	inactive
CC(C)CC(C)CC(O)CC(C)C (stereo not given)	inactive	inactive	inactive	inactive
O=C(O)CCCCC1CCSS1 (stereo not given)	inactive	inactive	inactive	inactive
CN/C(=C\[N+](=O)[O-])NCCSCc1ccc(CN(C)C)o1	inactive	inactive and 24.5 µM (active)	inactive	inactive
CCOCCO	inactive	inactive	inactive	inactive

SMILES	Potency [1]	Potency [2]	Potency [3]	Potency [4]
CCN(CC)CCOC(=O)c1ccc(N)cc1	inactive	inactive	inactive	inactive
CN(C)C=O	inactive	inactive	inactive	inactive
OCCCc1ccccc1	inactive	35.6 µM (active)	inactive	inactive
COCCOCCOC	inactive	inactive	inactive	inactive
O=C1CCCCCN1	inactive	inactive	inactive	inactive
NC(=O)OCC(COC(N)=O)c1ccccc1	inactive	inactive	inactive	inactive
C=CCOC(=O)CC(C)C	inactive	inactive	inactive	inactive
CN(C)Cc1cc(CN(C)C)c(O)c(CN(C)C)c1	inactive	inactive	inactive	inactive
COC(=O)C1CCC(C(=O)OC)CC1 (stereo not given)	inactive	inactive	inactive	inactive
COc1cc(O)c(C(=O)c2ccccc2)cc1S(=O)(=O)O	inactive	inactive	inactive	inactive
CCCCCCCCOc1ccc(C(=O)c2ccccc2)c(O)c1	12.6 µM (active)	inactive	inactive	inactive
CC(O)COc1ccccc1 (stereo not given)	inactive	inactive	inactive	inactive
Cc1ccc(O)c(-n2nc3ccccc3n2)c1	8.87 µM (active) and 7.1 µM (active) and 8.71 µM (active)	2.23 µM (active) and 1.42 µM (active) and 2.57 µM (active)	inactive	22.3 µM (active) and 25.2 µM (active)
COc1ccc(C(=O)c2ccccc2)c(O)c1	39.3 µM (active) and 35.6 µM (active) and 24.5 µM (active)	19.7 µM (active) and 22.4 µM (active) and 12.9 µM (active)	38.3 µM (active) and inactive	inactive
NC(=O)N/N=C/c1ccc([N+](=O)[O-])o1	inactive	inactive and 41.5 µM (active)	inactive	inactive
COCC(C)N (stereo not given)	inactive	44.8 µM (active)	inactive	inactive
CC(C)(C)NCC(O)c1ccc(O)c(CO)c1 (stereo not given)	inactive	inactive	inactive	inactive
COc1ccccc1NC(=O)CC(C)=O	inactive	31.3 µM (active) and 35.6 µM (active)	inactive	63.3 µM (active)
NC(=O)N1c2ccccc2C=Cc2ccccc21	inactive	inactive	inactive	inactive
O=C(OCc1ccccc1)c1ccccc1	40 µM (active) and 63.3 µM (active)	31.8 µM (active) and 35.6 µM (active) and 13.8 µM (active)	inactive	inactive
